Hits are enriched below; roughly 10% of the tested compounds scored in any of these assays.
G9a inh = G9a (human) methyltransferase inhibition | G9a H3K9 monomethylation, AlphaScreen, 2 h | 350,000 compounds, 8.8% hits | Potency, µM (top dose mostly 102 µM), for the others: at the highest dose activity, negative = inhibition, actives largely listed as inhibitors; further: potency means the concentration at half of the fitted maximal effect; on the % scale 0 is the no-effect control and ±100 the full control effect; nearly all actives have a fitted effect of over 75% in size
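Compounds were preincubated with 20 nM G9a for 15 min, after which biotinylated H3K9 peptide (500 nM) and SAM (20 uM) started a 2 h room-temperature reaction. Monomethylated product was quantified by antibody-based AlphaScreen chemiluminescence.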
JMJD2A Tudor = blocks the human JMJD2A Tudor domain | O75164 | AlphaScreen JMJD2A-Tudor / H3K4me3 peptide binding | Potency, µM (titrated, usually from 114 µM), for the others: at the highest dose activity change, negative = inhibition, usual class: inhibitors | 390,000 compounds, 4.4% hits | AID 504339; further: potency means the concentration at half of the fitted maximal effect; on the % scale 0 is the no-effect control and ±100 the full control effect; nearly all actives have a fitted effect of over 50% in size
CtBP-E1A blk = CtBP/E1A binding inhibition | AlphaScreen GST-E1A/His-CtBP binding, 1536-well; active compounds read low | activity change, % (no concentration beside the values) | 340,000 compounds, 0.49% hits | AID 651724; in the data active means activity change below about -65%; inconclusive means mostly about -30% to -63%; further: on the % scale 0 is the no-effect control and ±100 the full control effect
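AlphaScreen with 125 nM GST-E1A and 125 nM His-CtBP (5X stocks) in Tris pH 8.0, 300 mM NaCl, BSA, Tween 20, TCEP. Compounds preincubated 2 h at 37 deg C, then glutathione donor/nickel acceptor beads added for 1 h at 37 deg C in dark.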
HP1b chromo inh = inhibitors of HP1-beta chromodomain binding to methylated histone tails; AlphaScreen HP1-beta / biotin-H3K9me3 peptide binding; Potency, µM (series often up to 114 µM), inactives show at the top dose activity change, negative = inhibition, usual class: inhibitors; 390,000 compounds, 0.56% hits; AID 540317; further: potency means the concentration at half of the fitted maximal effect; nearly all actives have a fitted effect of over 70% in size
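AlphaScreen: HP1-beta (50 nM) preformed 30 min with biotin-H3(1-18)K9me3 peptide (50 nM) in PBS pH 7.4, 0.01% Tween-20. Compound added for 30 min at RT, then streptavidin donor/nickel chelate acceptor beads (10 ug/mL) for 30 min.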
Six1-Eya2 blk = blocks human Six1 binding to Eya2 | 360,000 compounds, 0.56% hits | activity change, % (concentration not given with the values) | Q15475+O00167 | AlphaScreen GST-Six1/His-Eya2 binding, biochemical; active compounds read low; in the data active means activity change below about -65%; inconclusive means mostly about -30% to -63%; further: on the % scale 0 is the no-effect control and ±100 the full control effect
Target sequence (O00167 whole entry, looked up): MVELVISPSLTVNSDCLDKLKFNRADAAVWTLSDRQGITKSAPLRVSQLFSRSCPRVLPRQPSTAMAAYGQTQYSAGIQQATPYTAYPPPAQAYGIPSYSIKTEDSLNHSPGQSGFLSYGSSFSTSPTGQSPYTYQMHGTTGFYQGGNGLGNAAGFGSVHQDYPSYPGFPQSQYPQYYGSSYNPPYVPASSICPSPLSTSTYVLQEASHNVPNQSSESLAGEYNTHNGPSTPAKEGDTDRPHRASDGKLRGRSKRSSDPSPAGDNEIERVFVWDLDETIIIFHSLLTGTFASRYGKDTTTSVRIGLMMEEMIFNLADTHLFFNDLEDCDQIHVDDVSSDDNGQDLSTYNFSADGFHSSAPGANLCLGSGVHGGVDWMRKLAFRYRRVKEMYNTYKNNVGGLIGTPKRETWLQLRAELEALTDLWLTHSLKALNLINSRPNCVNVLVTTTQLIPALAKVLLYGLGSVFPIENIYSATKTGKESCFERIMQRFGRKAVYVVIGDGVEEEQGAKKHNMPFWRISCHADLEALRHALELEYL
Target sequence (Q15475 whole entry, looked up): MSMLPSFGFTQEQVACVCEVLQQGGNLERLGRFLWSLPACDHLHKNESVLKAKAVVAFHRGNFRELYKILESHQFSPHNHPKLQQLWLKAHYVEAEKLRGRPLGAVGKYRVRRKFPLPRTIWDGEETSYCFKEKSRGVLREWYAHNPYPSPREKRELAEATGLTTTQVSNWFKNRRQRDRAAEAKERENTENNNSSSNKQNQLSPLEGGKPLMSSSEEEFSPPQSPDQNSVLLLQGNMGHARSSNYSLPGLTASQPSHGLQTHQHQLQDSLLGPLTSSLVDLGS
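GST-Six1 + His-Eya2 (5X stock: 250/500 nM); Tris pH 8.0, 300 mM NaCl, 0.05% BSA, 0.02% Tween 20; GSH donor/Ni acceptor beads; 1 h 37 °C dark; AlphaScreen readout.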
BAZ2B inh = BAZ2B (human) inhibition | Q9UIF8 | AlphaScreen BAZ2B-H3K14Ac peptide displacement | Potency, µM (titrated, usually from 114 µM), for the others: at the top dose activity change, negative = inhibition, most hits filed as inhibitors | 360,000 compounds, 4.4% hits | AID 504333; further: potency means the concentration at half of the fitted maximal effect; on the % scale 0 is the no-effect control and ±100 the full control effect; nearly all actives have a fitted effect of over 60% in size
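BAZ2B 50 nM plus b-H3(5-23)K14Ac 50 nM, PBS pH 7.4/0.01% Tween-20, 30 min RT; compound added (max 110 uM), 30 min RT; streptavidin donor/Ni-chelate acceptor beads 10 ug/mL final, 20 min dark; AlphaScreen read.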
* hit, by the source's call; ? = inconclusive; / = not tested or not shown; [ ] = another dose, or the depositor's remark. Unless noted, the call rests on the fitted dose curve; in most records, active means well fitted inhibition curve with a large enough effect; inconclusive means small, poorly fitted or top-dose-only effect; inactive means no such curve, though single readings can be large or run the other way.

SMILES	G9a inh	JMJD2A Tudor	CtBP-E1A blk	HP1b chromo inh	Six1-Eya2 blk	BAZ2B inh
CCc1cccc(C)c1NC(=O)CN1CCN(Cc2ccccc2Cl)S1(=O)=O	-2%[59 µM]	6%	/	48%	/	-4%
O=c1[nH]cc(N2CCCCCC2)c(=O)[nH]1	50µM*	-1%	10	50%	0	1%
CC(C)(C)Nc1nc(SCC(=O)Nc2ccccc2Cl)nc(N2CCOCC2)n1	/	-20%	0	14%	2	79µM*
CC(=O)Nc1nonc1-c1nnc(SCc2ccc(F)cc2Cl)n1C	0%[59 µM]	9%	/	43%	/	4%
CC(C)N(Cc1ccccc1)C(=O)COC(=O)C1CCN(c2ccc(C(F)(F)F)cn2)CC1	35µM*	11%	12	?	0	6%
CCN(Cc1ccccc1)C(=O)Cn1cc(S(=O)(=O)Cc2cccc(Cl)c2)c2ccccc21	0%[59 µM]	-21%	/	14%	/	-1%
Cc1ccc(-n2ncc3c(NCc4ccco4)ncnc32)c(C)c1	50µM*	-27%	0	24%	-13	?
O=C(CC1(O)C(=O)Nc2ccccc21)c1ccc2c(c1)OCO2 (stereo not drawn)	-43%	-13%	-4	3%	-1	5%
Cc1ccc(NS(=O)(=O)c2cc3c(cc2N2CCC2)NC(=O)CC3)cc1C	/	-15%	/	/	/	/
Nc1c(N=O)c(=O)[nH]c(=O)n1-c1ccccc1	/	50µM*	4	-17%	-11	/
COC(=O)CSc1nnc(CNc2ccc(Cl)cc2)n1Cc1ccccc1	56µM*	-21%	-24	7%	-1	?
COc1ccc(CCCc2n[nH]c(=S)n2C)cc1C	11µM*	5.6µM*	-2	?	2	-24%
CN(c1ccccc1)S(=O)(=O)c1ccc(NC(=O)c2nc(S(C)(=O)=O)ncc2Cl)cc1	11µM*	?	-4	2%	-2	-26%
COc1ccc(OC)c(S(=O)(=O)Nc2ccccc2C(=O)O)c1	?	-19%	1	36%	-2	8%
O=C(C(NS(=O)(=O)c1cccs1)c1ccccc1)N1CCN(c2ccccc2)CC1 (stereo not drawn)	45µM*	?	6	4%	-6	?
CCC(C)N1CCC2(CC1)N=c1c(c3c4c5c(C)c(O)c3c(O)c1=NC(=O)C(C)=CC=C[C@H](C)[C@H](O)[C@@H](C)[C@@H](O)[C@@H](C)[C@H](OC(C)=O)[C@H](C)[C@@H](OC)C=CO[C@@](C)(O5)C4=O)N2 (stereo partly drawn)	?	?	-20	-24%	?	50µM*
Cc1cn(S(=O)(=O)c2ccc(F)c(Cl)c2)cn1	4%[59 µM]	-7%	/	55%	/	-18%
COc1cc(/C=N/Nc2ccc([N+](=O)[O-])cn2)cc(OC)c1O	8.9µM*	-23%	-11	82%	-21	-28%
CC(=O)N1c2ccc(S(=O)(=O)Nc3ccc(Cl)cc3C)cc2CC1C (stereo not drawn)	9%[59 µM]	-6%	/	18%	/	-14%
O=C(N/N=C/c1ccccc1O)c1ccncc1	33%[59 µM]	50µM*	-92*	25%	-92*	35µM*
Cc1c(C(=O)NNC(=S)Nc2cccc(Cl)c2)nnn1-c1ccccc1	11µM*	?	-2	-5%	-85*	56µM*
COc1ccc(Nc2ccc(S(=O)(=O)N3CCCCC3)cc2[N+](=O)[O-])cc1OC	7.1µM*	?	?	?	?	10µM*
COCC(C)n1c(C)cc(C(=O)COC(=O)c2nc3nc(C)cc(C)n3n2)c1C (stereo not drawn)	56µM*	-15%	-1	15%	-5	-10%
COc1ccc(C2/C=C\CN(C(=O)c3ccccc3)C(Cc3ccccc3)C(=O)N2Cc2ccc(F)cc2)cc1 (stereo not drawn)	/	-21%	/	6%	/	/
CC(C)n1c(SCC(=O)N2CCCCC2)nc2c1c(=O)n(C)c(=O)n2C	1%	-1%	-3	49%	-1	7%
CCOc1ccc(-c2nc3c(c(CC)nn3-c3ccccc3)c3cc(OC)c(OC)cc23)cc1	-8%[59 µM]	-3%	/	38%	/	3%
CCNC(=S)NCc1ccc2[nH]c(C)cc2c1	50µM*	?	?	-16%	-26	?

High-throughput results from PubChem BioAssay.
